Test results: PubChem BioAssay AID1159580 (chemical genetic matrix, 2015)
Hit rate of the full screen: of about 5,500 compounds, about 2,000 (36%) were called active. Roughly 18% stayed inconclusive and do not appear here. Cut-off read from the data, not from the text of the source: active = normalized growth mostly below about 0.91 (no sharp cut-off); inconclusive = no clear call, values can overlap the other calls; inactive = mostly above about 0.92. Some of the results follow.

Assay: chemical genetic growth profiling, strain panel (AID 1159580);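 note: tested at 20 µM; growth read once vehicle control cultures reached saturation at 30 °C; 1 = growth at the plate median or of vehicle wells; lower values mean less growth of the strain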
Settings: S. cerevisiae deletion strains, growth OD
[1] = locus YAR019C, strain CDC15, hits give low values
[2] = locus YBL105C, strain PKC1, hits give low values
[3] = locus YBR135W, strain CKS1, hits give low values
[4] = locus YBR136W, strain MEC1, hits give low values
[5] = locus YBR160W, strain CDC28, hits give low values
[6] = locus YDL017W, strain CDC7, hits give low values
[7] = locus YDL028C, strain MPS1, hits give low values
[8] = locus YDL101C, strain DUN1, hits give low values
[9] = locus YDL108W, strain KIN28, hits give low values
[10] = locus YDL132W, strain cdc53, hits give low values
[11] = locus YDL214C, strain PRR2, hits give low values
[12] = locus YDR052C, strain DBF4, hits give low values
[13] = locus YDR054C, strain cdc34, hits give low values
[14] = locus YDR226W, strain ADK1, hits give low values
[15] = locus YDR477W, strain SNF1, hits give low values
[16] = locus YER123W, strain YCK3, hits give low values
[17] = locus YER133W, strain GLC7, hits give low values
[18] = locus YFL009W, strain cdc4, hits give low values
[19] = locus YFL029C, strain CAK1, hits give low values
[20] = locus YFR003C, strain YPI1, hits give low values
[21] = locus YFR019W, strain FAB1, hits give low values
[22] = locus YGR040W, strain KSS1, hits give low values
[23] = locus YGR052W, strain FMP48, hits give low values
[24] = locus YGR092W, strain DBF2, hits give low values
[25] = locus YHR030C, strain SLT2, hits give low values
[26] = locus YHR079C, strain IRE1, hits give low values
[27] = locus YHR082C, strain KSP1, hits give low values
[28] = locus YHR205W, strain SCH9, hits give low values
[29] = locus YIL147C, strain SLN1, hits give low values
[30] = locus YJL095W, strain BCK1, hits give low values
[31] = locus YJL128C, strain PBS2, hits give low values
[32] = locus YJL157C, strain FAR1, hits give low values
[33] = locus YJR016C, strain ILV3, hits give low values
[34] = locus YJR066W, strain TOR1 (second series), hits give low values
[35] = locus YJR066W, strain TOR1, hits give low values
[36] = locus YKL048C, strain ELM1, hits give low values
[37] = locus YKL067W, strain YNK1, hits give low values
[38] = locus YKL101W, strain HSL1, hits give low values
[39] = locus YKL193C, strain SDS22, hits give low values
[40] = locus YKL203C, strain TOR2, hits give low values
[41] = locus YLR113W, strain HOG1, hits give low values
[42] = locus YLR133W, strain CKI1, hits give low values
[43] = locus YLR403W, strain SFP1, hits give low values
[44] = locus YML070W, strain DAK1, hits give low values
[45] = locus YMR001C, strain CDC5, hits give low values
[46] = locus YMR205C, strain PFK2 (second series), hits give low values
[47] = locus YMR277W, strain FCP1, hits give low values
[48] = locus YNL006W, strain LST8, hits give low values
[49] = locus YNL020C, strain ARK1, hits give low values
[50] = locus YNL161W, strain CBK1, hits give low values
[51] = locus YNL183C, strain NPR1, hits give low values
[52] = locus YNL207W, strain RIO2, hits give low values
[53] = locus YNL222W, strain SSU72, hits give low values
[54] = locus YNL307C, strain MCK1 (second series), hits give low values
[55] = locus YOL078W, strain AVO1, hits give low values
[56] = locus YOL136C, strain PFK27, hits give low values
[57] = locus YOR061W, strain CKA2, hits give low values
[58] = locus YOR119C, strain RIO1, hits give low values
[59] = locus YOR231W, strain MKK1, hits give low values
[60] = locus YOR329C, strain SCD5, hits give low values
[61] = locus YPL031C, strain PHO85, hits give low values
[62] = locus YPL153C, strain RAD53, hits give low values
[63] = locus YPL204W, strain HRR25, hits give low values
[64] = locus YPL209C, strain IPL1, hits give low values
[65] = locus YPL256C, strain CLN2, hits give low values
[66] = locus YPR025C, strain CCL1, hits give low values
[67] = locus YPR111W, strain DBF20, hits give low values
[68] = strain NNK1, hits give low values
[69] = strain TSCII, hits give low values
[70] = locus YFR028C, strain CDC14, hits give low values
[71] = locus YPR106W, strain ISR1, hits give low values
[72] = locus YAL013W, strain DEP1, hits give low values
[73] = locus YDR150W, strain NUM1, hits give low values
[74] = locus YMR263W, strain SAP30, hits give low values
[75] = locus YNL128W, strain TEP1, hits give low values
[76] = locus YNL153C, strain GIM3, hits give low values
[77] = locus YPL241C, strain CIN2, hits give low values

Measured: normalized growth

CC1C/C(=N/Nc2ccc(Br)cc2)c2cc(Cl)ccc2S1 (centres undefined)
inactive: [14] 0.931 | [67] 0.9
active: [1] 0.535 | [2] 0.485 | [3] 0.429 | [4] 0.497 | [5] 0.58 | [6] 0.525 | [7] 0.396 | [8] 0.458 | [9] 0.598 | [10] 0.546 | [11] 0.161 | [12] 0.703 | [13] 0.333 | [15] 0.146 | [16] 0.166 | [17] 0.213 | [18] 0.434 | [19] 0.404 | [20] 0.433 | [21] 0.124 | [22] 0.187 | [23] 0.215 | [24] 0.125 | [25] 0.193 | [26] 0.192 | [27] 0.277 | [28] 0.0907 | [29] 0.409 | [30] 0.15 | [31] 0.318 | [32] 0.168 | [33] 0.343 | [34] 0.117 | [35] 0.224 | [36] 0.198 | [37] 0.185 | [38] 0.187 | [39] 0.498 | [40] 0.182 | [41] 0.235 | [42] 0.128 | [43] 0.0605 | [44] 0.151 | [45] 0.644 | [46] 0.163 | [47] 0.519 | [48] 0.265 | [49] 0.141 | [50] 0.383 | [51] 0.194 | [52] 0.624 | [53] 0.369 | [54] 0.114 | [55] 0.529 | [56] 0.158 | [57] 0.12 | [58] 0.158 | [59] 0.187 | [60] 0.303 | [61] 0.147 | [62] 0.126 | [63] 0.131 | [64] 0.385 | [65] 0.208 | [66] 0.41 | [68] 0.545 | [69] 0.644

CC1C/C(=N/Nc2ccc(Br)cc2)c2cc(Cl)ccc2S1(=O)=O (centres undefined)
inactive: [1] 1.01 | [2] 0.996 | [3] 0.989 | [4] 0.999 | [5] 0.995 | [6] 0.997 | [7] 1 | [8] 0.988 | [9] 0.992 | [10] 0.986 | [11] 0.888 | [12] 0.998 | [13] 1 | [14] 0.986 | [15] 0.895 | [16] 0.82 | [17] 0.895 | [18] 0.991 | [19] 0.992 | [20] 0.998 | [70] 0.991 | [22] 0.893 | [23] 0.93 | [26] 0.647 | [27] 0.793 | [28] 0.728 | [29] 1 | [30] 0.8 | [31] 1 | [32] 0.801 | [33] 0.99 | [34] 0.783 | [35] 0.804 | [36] 0.906 | [37] 0.911 | [38] 0.9 | [39] 0.98 | [40] 0.92 | [41] 0.885 | [42] 0.848 | [43] 0.763 | [44] 0.841 | [45] 0.995 | [46] 0.903 | [47] 0.982 | [48] 0.984 | [49] 0.837 | [50] 0.987 | [51] 0.908 | [52] 0.992 | [53] 0.986 | [54] 0.667 | [55] 0.99 | [56] 0.8 | [58] 0.839 | [59] 0.879 | [60] 0.998 | [61] 0.868 | [62] 0.854 | [63] 0.855 | [64] 0.988 | [65] 0.879 | [66] 0.995 | [71] 0.998 | [67] 0.992 | [68] 0.994 | [69] 0.994
active: [21] 0.732 | [24] 0.397 | [25] 0.462 | [57] 0.507

Cc1nc2n(c(=O)c1CCN1CCC(c3noc4cc(F)ccc34)CC1)CCCC2
inactive: [72] 0.998 | locus YAL040C, strain CLN3, hits give low values 1.02 | locus YCL061C, strain MRC1 (second series), hits give low values 1.01 | [73] 1 | locus YDR363W, strain ESC2, hits give low values 0.988 | locus YER002W, strain NOP16, hits give low values 1 | locus YGR229C, strain SMI1, hits give low values 1 | [74] 1 | locus YMR307W, strain GAS1, hits give low values 1.02 | [75] 1.03 | [76] 1.01 | locus YNL175C, strain NOP13, hits give low values 1.01 | locus YNL197C, strain WHI3, hits give low values 1.01 | locus YNL224C, strain SQS1, hits give low values 1 | locus YOR083W, strain WHI5 (second series), hits give low values 1 | [77] 1

Cc1cc(CN2CC(C)OC(C)C2)cc(C)c1O (centres undefined)
inactive: [72] 1.01 | locus YBR229C, strain ROT2, hits give low values 1.01 | [8] 1.09 | [73] 1.08 | locus YEL061C, strain CIN8, hits give low values 0.997 | locus YGR078C, strain PAC10, hits give low values 1.02 | [25] 1.03 | locus YHR087W, strain rtc3, hits give low values 0.976 | locus YJR043C, strain POL32, hits give low values 1.03 | locus YJR075W, strain HOC1, hits give low values 1 | locus YKL190W, strain CNB1, hits give low values 0.974 | locus YLR039C, strain RIC1, hits give low values 1.05 | locus YLR058C, strain SHM2 (second series), hits give low values 0.991 | locus YLR085C, strain ARP6, hits give low values 1.03 | locus YLR262C, strain YPT6, hits give low values 0.954 | locus YML094W, strain GIM5, hits give low values 0.996 | locus YMR219W, strain ESC1, hits give low values 0.997 | [74] 1.05 | [75] 0.988 | [76] 1.04 | locus YNL298W, strain CLA4 (second series), hits give low values 1.02 | locus YNL322C, strain KRE1, hits give low values 0.994 | locus YNR030W, strain Alg12, hits give low values 0.992 | locus YOL006C, strain TOP1, hits give low values 0.975 | locus YPL055C, strain LGE1, hits give low values 1.01 | [77] 1.03 | locus YPR135W, strain CTF4, hits give low values 1.04

O=C(Nc1ccc(Cl)cc1)O/N=C\c1ccn(-c2ccccc2)n1
active: [25] 0.611 | [28] 0.559 | [34] 0.605 | [41] 0.6 | [65] 0.662
inactive: [1] 0.958 | [2] 0.963 | [3] 0.95 | [4] 0.937 | [5] 0.962 | [6] 0.971 | [7] 0.955 | [8] 0.975 | [9] 0.941 | [10] 0.954 | [11] 0.8 | [12] 0.982 | [13] 0.952 | [14] 0.965 | [15] 0.859 | [16] 0.811 | [17] 0.882 | [18] 0.961 | [19] 0.955 | [20] 0.96 | [21] 0.956 | [70] 0.953 | [22] 0.876 | [23] 0.845 | [24] 0.775 | [26] 0.654 | [27] 0.835 | [29] 0.953 | [30] 0.738 | [31] 0.877 | [32] 0.857 | [33] 0.961 | [35] 0.834 | [36] 0.886 | [37] 0.82 | [38] 0.798 | [39] 0.948 | [40] 0.947 | [42] 0.829 | [43] 0.87 | [44] 0.804 | [45] 0.95 | [46] 0.779 | [47] 0.948 | [48] 0.954 | [49] 0.782 | [50] 0.97 | [51] 0.732 | [52] 0.954 | [53] 0.946 | [54] 0.785 | [55] 0.956 | [56] 0.797 | [57] 0.875 | [58] 0.929 | [59] 0.688 | [60] 0.954 | [61] 0.851 | [62] 0.885 | [63] 0.869 | [64] 0.959 | [66] 0.953 | [71] 0.937 | [67] 0.929 | [68] 0.903 | [69] 0.95
